# Results: PubChem BioAssay (NCI)
# This is part of a sample that, as a whole, favours compounds with a hit. Of some 79,000 tested, about 15% had one in any assay. Unmarked numbers belong to inactive results. Active and inactive are the calls of the source. Cut-off read from the data, not from the text of the source: active = growth inhibition above about 70%; inactive = the rest. Where a SMILES comes first, the peptide text is derived from it.
# Tests used:
# [1] = NCI Yeast Anticancer Drug Screen. Data for the rad50 strain (AID 155);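 note: 0% = growth of vehicle-only cultures of the same strain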; details: S. cerevisiae rad50 strain growth inhibition, stronger effect = higher value; at 50.0 µM unless noted
# How it was run: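 Genetically altered yeast (DNA repair pathway); compound treatment; growth inhibition vs vehicle ctrl.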
# [2] = NCI Yeast Anticancer Drug Screen. Data for the mec2-1 strain (AID 157); details: S. cerevisiae mec2-1 strain, stronger effect = higher value; at 50.0 µM unless noted
# How it was run: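 Strain: mec2-1 (DNA repair/cell cycle alteration). Compound exposure, then growth measured; inhibition expressed relative to vehicle.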
# [3] = NCI Yeast Anticancer Drug Screen. Data for the sgs1 mgt1 strain (AID 161);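 note: 0% = growth of cultures given vehicle only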; details: S. cerevisiae sgs1 mgt1 strain, stronger effect = higher value; at 50.0 µM unless noted
# How it was run: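 Test agents were incubated with a DNA-repair-mutant yeast strain. Growth was then read and compared against vehicle-treated controls.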
# [4] = NCI Yeast Anticancer Drug Screen. Data for the cln2 rad14 strain (AID 165);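 note: 0% = growth equal to vehicle treated cultures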; details: S. cerevisiae cln2 rad14 strain, stronger effect = higher value; at 50.0 µM unless noted
# How it was run: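 Compounds are applied to the cln2 rad14 yeast strain, and growth is then compared with that of vehicle-treated cultures to give inhibition.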
# [5] = NCI Yeast Anticancer Drug Screen. Data for the bub3 strain (AID 167); details: S. cerevisiae bub3 mutant strain, stronger effect = higher value; at 50.0 µM unless noted
# How it was run: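 Yeast carrying a defined mutation is treated with each compound, and growth is compared with that of vehicle-exposed cells to give inhibition.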
# [6] = NCI Yeast Anticancer Drug Screen. Data for the mlh1 rad18 strain (AID 175); details: S. cerevisiae mlh1 rad18 strain growth inhibition, stronger effect = higher value; at 50.0 µM unless noted
# How it was run: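 Read-out is yeast growth inhibition, calculated against vehicle-only controls. The compound was applied to a strain engineered with DNA damage repair alterations.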
SMILES,growth inhibition [1],growth inhibition [2],growth inhibition [3],growth inhibition [4],growth inhibition [5] [%],growth inhibition [6]
O=c1[nH]n(Cc2ccccc2CCl)c2ccc([N+](=O)[O-])cc12,24.1%,13.3%,-10.8%,24%,4.1,3.7%
Cc1ccnc(NC#N)n1,14.8%,13.6%,21.6%,19.1%,19.4,14.8%
CC(C)(C)C(=O)OCC1CCC(n2cnc3c(=O)[nH]c(N)nc32)O1 (configuration not stated),34.3%,2.3%,-3.65%,3.05%,-2.25,25.7%
O=c1[nH]cnc2nc(N3CCOCC3)sc12,-15.7%,-4.6%,-1.7%,-5.8%,-6.5,-4.65%
O=S(=O)(N/N=C/c1cccc(Cl)c1Cl)c1ccccc1,9.3%,3%,4.4%,-37.6%,3.5,21.5%
Nc1cc(C(=O)O)[nH]c(=O)n1,-23.7%,-18.4%,-20.2%,-70.2%,-18.9,-10.3%
COC1COCOC1C(OC)C1OCOCC1OC (configuration not stated),-2.25%,-12.2%,-8.15%,-46.3%,-4.25,-2.8%
COc1cc(C)c(C)c(OC(=O)c2c(C)c(C)c(OC)c(C)c2OC)c1C,10.3%,-17.1%,11.3%,8.9%,23.6,16.1%
CCCCCCCCCCCCSCCSCCCCCCCCCCCC,9.85%,15.4%,4.9%,-26.8%,-29.4,1.3%
C(CCC1CO1)CC1CO1 (configuration not stated),3.25%,-21.1%,-31.6%,-27.2%,-5.45,-22.8%
COc1ccc(NC(Nc2ccc(OC)cc2)C(Cl)(Cl)Cl)cc1,15.1%,9.5%,13%,-11.2%,-4.55,-8.6%
CS(=O)(=O)OCCN(CCOS(C)(=O)=O)c1ccc(C=Nc2ccc(C(=O)O)c(O)c2)cc1,84.3% (active),84.5% (active),79.5% (active),78.7% (active),19.8,94% (active)
O=C1C=CC(=Nc2ccc3c(c2)-c2ccccc2C3)O1,3.2%,21%,5.05%,-9.9%,1.35,12.1%
O=C(O)CCC1NCCCO1 (configuration not stated),1.85%,3%,3.7%,-35.1%,-4.15,0.75%
[N-]=[N+]=CC(=O)CCC(=O)N(c1ccccc1)c1ccccc1,-30%,-20.8%,-52.5%,-28.5%,2.2,-30.6%
O=C1/C(=C\C=C\c2ccccc2)CCCC/C1=C\C=C\c1ccccc1,11.3%,-0.35%,-0.95%,5.95%,-1.4,8.35%
O=C(Nc1ccc(Cl)cc1)C(Cl)C(Cl)c1ccc(Cl)cc1 (configuration not stated),-15.6%,-6.3%,-7.65%,-22.4%,9.05,-23.1%
O=C(O)/C=C1\NC(=O)NC1=O,16.1%,-5.1%,11.8%,6.1%,5.75,33%
O=C1CCC2OC(=O)C3CCCC1C23 (configuration not stated),-6.05%,-1.85%,-19%,0.1%,-2.65,-14.2%
C=CCC(Cc1ccccc1)C(N)=O (configuration not stated),-21.1%,-51.7%,-14.5%,10.6%,-22.2,14.4%
O=C1C(O)=C(O)C(Br)=C/C1=C(/c1ccccc1S(=O)(=O)O)c1cc(Br)c(O)c(O)c1O,9.65%,6.9%,15.5%,1.8%,-0.2,18.4%

SMILES,growth inhibition [1],growth inhibition [2],growth inhibition [3],growth inhibition [4],growth inhibition [5] [%],growth inhibition [6]
COc1ccccc1NC(=O)C1=C(C)NC(C)=C(C(=O)Nc2ccccc2OC)C1c1ccccc1F,32%,5.35%,17.1%,16%,-1.05,15.7%
C/C(=C(/C)c1ccc(O)cc1)c1ccc(O)cc1,-9.8%,-23.8%,16.3%,9.05%,45.9,2.7%
NC(=O)C(NCc1ccccc1)c1ccccc1 (configuration not stated),-2.65%,4.4%,1.6%,12.5%,2.6,2.6%
CNC(=O)CNC(=O)C(NC(=O)CNC(=O)C1CCCN1C(=O)C(C)NC(=O)C(NC(C)=O)C(C)C)C(C)C (configuration not stated) (Ac-VAPGVG-NHMe; configuration not given here),0.3%,-13.9%,3.55%,-6.6%,-11.7,-4.75%
O=C1/C(=C/c2ccc(O)cc2)CCc2ccccc21,-21.6%,-6.35%,-2.1%,2.75%,11.9,-34.2%
CCCCC/C(C=O)=C\c1ccccc1,38.5%,15.8%,39.5%,-12.2%,18,38%
O=C(O)c1cc(Cl)cc(C(=O)O)n1,-19.4%,-1.75%,-11.8%,16.1%,4.65,-1.7%
CCOc1ccc(OCC)cc1,3.6%,-0.65%,-9.05%,-29.3%,-11.1,4.65%
OCCc1ccc2ccccc2n1,6.05%,14.2%,10.7%,6.2%,-0.8,3.5%
NC(=O)CCCO,6.1%,-2.65%,-3.25%,6.6%,3.25,2.4%
CCN(CC)Cc1cc(O)ccc1NCCCNc1ccnc2cc(Cl)ccc12,49.4%,11.1%,40.1%,16.4%,-7.05,12.1%
CC(C)c1cccc(C(C)C)c1NC(=O)N1CCCCC1,4.8%,-16.2%,0.05%,3.85%,-1.65,10.2%
O=C(Oc1cccc(O)c1)c1ccccc1,-7.25%,11%,-9.15%,-18.8%,19.9,-6.1%
Cc1ccc(C(=O)/C=C/c2cccc3ccccc23)cc1,16.1%,3.65%,21.5%,4.25%,9.95,3.95%
CC1CN(S(=O)(=O)c2ccccc2)CCN1S(=O)(=O)c1ccccc1 (configuration not stated),-9.65%,-4.3%,-8.35%,-8.45%,1.5,-0.55%
CC(=O)c1c(C)cc2cc(C)cc(O)c2c1O,30.9%,17.9%,1.4%,0.6%,0.4,29.9%
C=C1C(=O)O[C@@H]2C[C@@]3(C)[C@H](O)CCC(=C)[C@@H]3C[C@H]12,-4.65%,25.1%,3.95%,17.1%,19.6,5.5%
COc1ccc(C=O)c(Cl)c1OC,26.8%,14.4%,0.95%,6.55%,-7.85,-16.8%
NC(=O)c1c([N+](=O)[O-])ncn1C1OC(CO)C(O)C1O (configuration not stated),20.5%,-7.75%,-5.8%,-12.2%,5.8,14.1%
O=S(=O)(O)C(I)S(=O)(=O)O,-19.1%,-2.65%,-19.4%,-18.2%,-10.8,-20%
[S-]c1n[n+](-c2ccccc2)cs1,2.95%,2.1%,0.15%,-5.25%,-23,3.1%
